Source: PubChem BioAssay (National Center for Advancing Translational Sciences (NCATS))
This is a sample that favours compounds with a hit; in the whole collection about 10% have one here.
ALDH1A1 inh: inhibitors of human aldehyde dehydrogenase 1A1 | Purified ALDH1A1, NADH fluorescence, propionaldehyde substrate | AID 1030 | Potency, µM (top dose mostly 75.3 µM), usual class: inhibitors | 7.3% of 220,000 active
Target sequence (P00352 whole entry, looked up): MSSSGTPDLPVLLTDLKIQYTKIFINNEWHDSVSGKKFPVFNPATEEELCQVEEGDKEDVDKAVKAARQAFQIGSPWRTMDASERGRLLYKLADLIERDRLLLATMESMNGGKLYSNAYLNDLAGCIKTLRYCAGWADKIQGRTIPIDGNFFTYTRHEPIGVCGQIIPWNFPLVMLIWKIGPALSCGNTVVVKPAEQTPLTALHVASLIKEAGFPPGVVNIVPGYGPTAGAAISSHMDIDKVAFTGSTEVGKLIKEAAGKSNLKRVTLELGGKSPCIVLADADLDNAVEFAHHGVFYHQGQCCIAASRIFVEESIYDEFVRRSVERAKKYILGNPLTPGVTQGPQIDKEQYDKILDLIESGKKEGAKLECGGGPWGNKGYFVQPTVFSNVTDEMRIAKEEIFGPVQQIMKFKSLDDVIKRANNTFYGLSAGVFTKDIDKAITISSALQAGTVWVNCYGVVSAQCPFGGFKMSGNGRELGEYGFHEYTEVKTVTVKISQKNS
PNC inhibitor: blocks assembly of the perinucleolar compartment; PC3M PTB-GFP, PNC prevalence imaging, 16 h; hits give low values; AID 2417; activity change (PNC), negative = inhibition, % at 10 µM; 3.1% of 140,000 active;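 active = readout at or below -70, meaning at least 70% loss of cells showing the perinucleolar compartment, a nuclear body marking cancer cells; inconclusive = readout between -30 and a set limit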
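Compounds are pinned in duplicate onto adhered PC3M cells stably expressing GFP-tagged PTB and incubated 16 h at 37 C. Cells are then fixed, nuclei stained with Hoechst, and PNC-positive cells counted.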
12-hLO inh: inhibitors of human 12-lipoxygenase (ALOX12); P18054; purified 12-hLO, xylenol orange hydroperoxide absorbance; Potency, µM (doses to about 57.1 µM), hits mostly inhibitors; 0.12% of 150,000 active; active = well fitted inhibition curve with a large enough effect; inconclusive = small, poorly fitted or top-dose-only effect; also: nearly all actives have a fitted effect of over 55% in size
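150 nM 12hLO, 25 mM Hepes pH 7.0 + 0.01% Triton X-100; cpd preinc 15 min RT; 40 uM arachidonic acid, 30 min RT; Fe-XO 30 min; A573/A405 ratio as read-out.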
LMNA splice mod: modulators of lamin A splicing; Potency, µM (highest dose often 46.1 µM), actives largely listed as inhibitors; HeLa LMNA splicing GFP/RFP minigene ratio, 48 h; 0.01% of 200,000 active; AID 1487; active = well fitted inhibition curve with a large enough effect in the signal ratio, with a control signal flat, not every such curve was filed as active; inconclusive = small, poorly fitted or top-dose-only effect, or effect the other way, or a change in a side signal; the % refers to the signal ratio
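Read-out is the ratio of GFP to DsRed2 object intensity, acquired by 488 nm laser-scanning cytometry on HeLa lamin A-EGFP minigene reporter cells. Compound incubation 48 hrs at 37 °C in Opti-MEM with 2% FBS; DMSO 0.5% final.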
HPGD inh: HPGD (human) dehydrogenase inhibition; purified HPGD, NADH fluorescence kinetic, PGE2 substrate; Potency, µM, usual class: inhibitors; 4.3% of 150,000 active
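NADH formation kinetics: reaction with 30 uM PGE2 and 1 mM NAD+ (final), 20 nM enzyme, Tris-HCl pH 8 with Tween 20, after 15 min compound preincubation at room temperature. Fluorescence change, last versus first of five reads.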
Hits are given with their value; . = inactive; ? = inconclusive; / = not tested or not shown; [ ] = another dose, or the depositor's remark. Unless noted, calls follow the shape of the dose curve; as a rule, active = well fitted inhibition curve with a large enough effect (not every such curve was filed as active); inconclusive = small, poorly fitted or top-dose-only effect, or another doubt; inactive = no such curve, though single readings can be large or run the other way.

SMILES	ALDH1A1 inh	PNC inhibitor	12-hLO inh	LMNA splice mod	HPGD inh
COc1ccc(/C=C/C2=C[C@]3(C)C[C@]2(C)[C@H](c2ccc(OC)cc2)CC3=O)cc1	.	/	.	/	.
S=c1[nH]nc(-c2cccnc2)n1Cc1ccccc1	14µM	.	.	.	.
COC(=O)C/C=C\[C@@H](C)[C@@H](/C=N\OCC[C@H]1C=C[C@H](OC(C)=O)[C@@H](COC(C)=O)O1)NS(=O)(=O)c1ccc(C)cc1	.[13.5 µM]	/	/	/	/
CCOC(=O)Cc1ccc(NC(=O)N2CC(C)Oc3ccc(Cl)cc32)cc1 (configuration not stated)	/	/	/	.	/
CCc1ccc(CN(Cc2ccco2)c2cnc(S(C)(=O)=O)nc2C(=O)Nc2c(C)cccc2C)cc1	/	/	/	.	/
COc1ccc2oc(=O)c(C(=O)C[n+]3cccc(C)c3)cc2c1	14µM	/	/	/	/
CC1(C)CC(=O)C2=C(C1)OC(N)=C(C#N)C2C#Cc1ccccc1 (configuration not stated)	1µM	.	.	.	13µM
NCCNC(=S)S	3.16µM	/	.[11.4 µM]	/	3.55µM
CCN(CC)S(=O)(=O)c1ccc(C)c(NC(=O)/C=C/c2cccs2)c1	0.708µM	.	.	?	.
Cc1ccc(OCC(=O)N/N=C/c2cc([N+](=O)[O-])ccc2N2CCCCC2)cc1	?	?	.	.	.
CC(C)(C)c1nc2ccccc2c2nnc(SCC(=O)NCc3ccco3)n12	25µM	.	.	?	16µM
CC(=O)[C@@]1(O)CC[C@H]2[C@H]3C[C@@H](C)C4=CC(=O)C=C[C@]4(C)[C@@]3(F)[C@@H](O)C[C@]21C	.	/	.	?	.
Cn1c(=O)[nH]c(=O)c2c1nc(SCC(=O)O)n2CCc1ccccc1	6.3µM	?	?	.	13µM
c1ccc(CN=C2NN=C(c3cc4ccccc4o3)CS2)cc1	28µM	.	.	?	16µM
CN(C)CCNCCN	.[13.5 µM]	/	.[11.4 µM]	/	.
O=C(O)CC1Sc2ccccc2NC1=O (configuration not stated)	.	.	.	.	.
O=S(=O)(c1ccccc1)C(/C=N\O)/C=C/c1ccccc1 (configuration not stated)	11µM	/	/	?	/
COCC(C)NC(=O)c1ccc(N(C)C)cc1 (configuration not stated)	8.9µM	.	.	.	22µM
CCn1nnnc1SCC(=O)Nc1ccc2c(c1)OCO2	.	.	.	.	.
CCOc1ccc(-c2nc(-c3cccnc3)no2)cc1	.	-100.0	.	.	.
CCOc1ccc(N/C(C)=C\C(=O)c2ccc3c(c2)OCCO3)cc1	13µM	/	/	?	/
CC(C)(C)OC(=O)N1CCC(c2c(C(=O)N3CCN(c4ccccn4)CC3)cnn2-c2cccc(F)c2)CC1	/	/	/	.	/
Cc1coc2cc3oc(=O)c4c(c3cc12)CCC4	?	.	.	.	.
Cc1ccc(S(=O)(=O)c2ccc(C)cc2)cc1	.	.	.	.	.
C/C(=N/OC(=O)c1ccc(C)cc1)c1ccc(N2C(=O)C3CCCCC3C2=O)cc1 (configuration not stated)	.	.	.	.	/
SMILES	ALDH1A1 inh	PNC inhibitor	12-hLO inh	LMNA splice mod	HPGD inh
O=C(OCC#CCSc1nc2ccccc2o1)c1ccco1	.	-83	.	.	.
CC(=O)[C@H]1CC[C@@H]2[C@]1(C)CC=C1[C@]23C=C[C@]2(C[C@H](O)CC[C@@]12C)[C@H](C(=O)O)[C@@H]3C(=O)O	/	/	.[11.4 µM]	/	/
Cc1nc(N(C)C)c2sc(=S)n(Cc3ccccc3)c2n1	6.3µM	/	/	/	/
COc1ccccc1C1=Nn2c(COc3ccccc3)nnc2SC1	14µM	/	/	.	/
Cc1ccc(NC(=O)c2cc(N3C(=O)C4CCCCC4C3=O)ccc2N2CCOCC2)cc1 (configuration not stated)	22µM	/	/	.	/
COc1cc(CNc2ccc(O)cc2)cc(Br)c1OCc1ccccc1F	22µM	.	?	.	.
COc1ccc(-n2c(=O)cnc3cnc(N4CCOCC4)nc32)cc1	.	/	/	.	/
O=C(Nc1cccc2c1CCCC2)C1CCN(c2nnnn2-c2ccccc2)CC1	8.9µM	?	.	.	.
CC(C)Oc1ccc(CNC(=O)c2cccc(NC(=O)c3nsc4ccccc34)c2)cc1	/	/	/	.	/
COc1ccc(C(=O)N2CCC3(CCN(Cc4ccncc4)CC3)CC2)cc1	.	/	.	/	.
Oc1ccc(/C=N/Nc2ncc(Br)cn2)c(O)c1	.	.	.	?	?
N#CCc1c(C#N)c(N)nc(N2CCCC(O)C2)c1C#N (configuration not stated)	3.5µM	/	/	.[9.22 µM]	/
CCOC(=O)c1c(C)nc(SCC(N)=O)c(C#N)c1-c1ccccc1	?	-114	.	.	.
CC1=C(C(=O)OC(C)C)C(c2c[nH]c3ccccc23)n2ncnc2N1 (configuration not stated)	.	-105.8	.	.	.
